Assay outcomes as filed in PubChem BioAssay.
Rows were chosen to be rich in hits. Some 4.7% of all compounds tested hit in one or more screens of this group.
D1 agonist: agonists of human D1 dopamine receptor. P21728. HEK293 T-REx D1 cells, calcium flux, agonist mode. activation, % at 2 µM. actives 1% (n = 360,000); also: 0% is about no effect
Target sequence (P21728 whole entry, looked up): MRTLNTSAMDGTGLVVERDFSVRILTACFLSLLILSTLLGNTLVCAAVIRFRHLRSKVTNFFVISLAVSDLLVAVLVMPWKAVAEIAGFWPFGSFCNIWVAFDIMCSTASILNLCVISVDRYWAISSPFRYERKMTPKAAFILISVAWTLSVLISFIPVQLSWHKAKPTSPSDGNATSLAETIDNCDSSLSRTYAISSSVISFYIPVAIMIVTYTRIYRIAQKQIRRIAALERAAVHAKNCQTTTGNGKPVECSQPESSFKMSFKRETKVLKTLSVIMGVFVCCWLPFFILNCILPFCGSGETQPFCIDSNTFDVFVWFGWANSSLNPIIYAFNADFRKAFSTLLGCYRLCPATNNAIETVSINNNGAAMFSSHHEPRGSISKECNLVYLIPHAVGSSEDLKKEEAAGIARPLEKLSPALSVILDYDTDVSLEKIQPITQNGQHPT
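Tetracycline-induced HEK293 TREx D1 cells, force-coupled to calcium signalling, were dye-loaded with a no-wash calcium kit. Compound was pin-added after a 10 s baseline. Fluorescence was read kinetically at 1 cycle/s for 180 s, with calcium rises flagged as agonism.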
TRHR enhancer: allosterically enhances the human TRH receptor; P34981; TRHR cells, fluo-8 calcium fluorescence, EC20 TRH enhancement; enhancement, % at 2 µM; actives 0.66% (n = 360,000); AID 493056; in the data active = enhancement above about 30%; also: 0% is about no effect
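Enhancer read-out: after compound pinning and an initial kinetic agonist-mode read, an EC20 of TRH (10 nM final) was injected and fluo-8 calcium signal (Ex 480/Em 530) followed at 1 s/cycle for 100 cycles in TRHR-expressing cells.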
D1 antag: antagonists of human D1 dopamine receptor | HEK293 TREx D1 cells, calcium flux, dopamine EC80; active compounds read low | activity change, negative = inhibition, % at 10 µM | actives 3.2% (n = 360,000); in the data active = activity change below about -30%; also: % is scaled to controls: 0 for no effect and ±100 for the full control effect
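Antagonism measured as reduced calcium response to an EC80 dopamine addition following 180 s compound pre-read; cells were inducible HEK293 Trex D1 plated overnight at 30 C, read kinetically at 1 cycle/sec.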
TRHR ag: activates the human TRH receptor | TRHR cells, calcium flux fluo-8, FDSS agonist mode | activation, % at 2 µM | actives 0.18% (n = 360,000) | AID 493084; also: 0% is about no effect
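Read-out: compound-evoked intracellular calcium rise in TRHR cells, fluo-8 dye, kinetic FDSS fluorescence at 1 s/cycle following a 10-cycle baseline. Cells cultured overnight before dye loading (30 min–1.5 h, RT).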
D1 PAM: potentiators of human D1 dopamine receptor; actives 0.036% (n = 360,000); HEK293 TREx D1 cells, calcium flux, dopamine EC20 potentiation; potentiation, % at 10 µM; P21728; in the data active = potentiation above about 30%; also: 0% is about no effect
Starred values were filed as active, the others as inactive. Rule as the data show it, unless noted: active = activation above about 30%; inactive = the rest.

For Cc1ccc(CNC(=O)c2cn(C)c3ccc(S(=O)(=O)N(C)C4CCCCC4)cc3c2=O)cc1 the results were D1 agonist -2, TRHR enhancer 0, D1 antag -3, TRHR ag 0 and D1 PAM 2.
`CN(C(=O)CSc1nnc(-c2ccc([N+](=O)[O-])cc2)o1)c1ccccc1` gave D1 agonist 6, TRHR enhancer 5, D1 antag -6, TRHR ag -1 and D1 PAM 0.
Screening CNC(=S)N(Cc1cc2cc(C)cc(C)c2[nH]c1=O)C1CCCC1 returned D1 agonist 1, TRHR enhancer 7, D1 antag 16, TRHR ag 0 and D1 PAM -1.
`COc1ccc(-c2noc(CCC(=O)NCc3ccco3)n2)cc1` gave D1 agonist 0, TRHR enhancer -1, D1 antag -37*, TRHR ag -2 and D1 PAM -6.
For Cc1cc(=O)[nH]c(N/N=C/C2=C(N3CCOCC3)C(=C\c3ccc(Cl)cc3)/CC2)n1 the results were D1 agonist 1, TRHR enhancer 3, D1 antag -23, TRHR ag 1 and D1 PAM 1.
For Cc1cc(=O)[nH]c2nnc(SCC(=O)N3CC(C)OC(C)C3)n12 (stereo not drawn) the results were D1 agonist 3, TRHR enhancer -1, D1 antag 33, TRHR ag 0 and D1 PAM -4.
For CC(C)(C)c1cccc(Cn2nnc3ccccc32)c1O the results were D1 agonist 29, TRHR enhancer -3, D1 antag -43*, TRHR ag 0 and D1 PAM -10.
For Cc1ccc(NC(=O)Cn2c(=O)ccc3cc(S(=O)(=O)N4CCC(C)CC4)ccc32)c(C)c1 the results were D1 agonist 1, TRHR enhancer -6, D1 antag -14, TRHR ag 0 and D1 PAM 0.
`O=C(Nc1ccnn1C1CCN(Cc2ccc3nonc3c2)CC1)c1cccc(F)c1` gave D1 agonist 8, TRHR enhancer 2, D1 antag -39*, TRHR ag 1 and D1 PAM 1.
Screening CCN(C(=O)COc1ccc(F)cc1Br)c1c(N)n(Cc2ccccc2)c(=O)[nH]c1=O returned D1 agonist 2, TRHR enhancer -4, D1 antag -40*, TRHR ag 0 and D1 PAM -4.
For CN1C2CCC1/C(=C/c1cccn1C)C(=O)/C2=C\c1cccn1C the results were D1 agonist 187*, TRHR enhancer 21, D1 antag -6, TRHR ag -1 and D1 PAM -4.
Oc1ccc(Br)cc1-c1nc2cnccn2c1NC1CCCC1 was read as D1 agonist 1, TRHR enhancer -4, D1 antag -27, TRHR ag -1 and D1 PAM -5.
Screening CCCCCOC(=O)C1=C(C)NC(=O)NC1c1ccc(OC)cc1 (stereo not drawn) returned D1 agonist 1, TRHR enhancer -2, D1 antag 5, TRHR ag 0 and D1 PAM -2.
For O=C(Nc1ccc(Cl)cc1)c1ccc2nsnc2c1 the results were D1 agonist 20, TRHR enhancer -8, D1 antag -47*, TRHR ag 0 and D1 PAM -15.
For CS(=O)(=O)Oc1ccc2c(c1)O/C(=C\c1cccnc1)C2=O the results were D1 agonist 2, TRHR enhancer -1, D1 antag 1, TRHR ag 0 and D1 PAM 1.
`C=CCc1cc(OC)ccc1OCCOCCN1CCc2ccccc2C1` gave D1 agonist 11, TRHR enhancer 0, D1 antag -43*, TRHR ag 0 and D1 PAM -11.
Cc1ccc(C(=O)NC(=S)NNC(=O)c2cccc([N+](=O)[O-])c2)cc1 was read as D1 agonist 50*, TRHR enhancer 6, D1 antag -3, TRHR ag 9 and D1 PAM 0.
Cc1ccc(OC(C)C(=O)NCC2(N3CCOCC3)CCCCC2)cc1C (stereo not drawn) was read as D1 agonist 2, TRHR enhancer 13, D1 antag -20, TRHR ag 0 and D1 PAM -2.
Cc1ccc(OCC(=O)Nc2ccc(OCc3cc(=O)n4ccsc4n3)cc2)cc1 was read as D1 agonist 144*, TRHR enhancer -4, D1 antag 3, TRHR ag -1 and D1 PAM 1.
For Cc1cc(OC(C)C(=O)NCc2cccnc2)c2c(C)cc(=O)oc2c1 (stereo not drawn) the results were D1 agonist 1, TRHR enhancer -2, D1 antag -18, TRHR ag -1 and D1 PAM -3.
Screening CCOC(=O)C1=C(O)/C(=C\c2cc(C)n(-c3ccccc3F)c2C)N=C1C returned D1 agonist 4, TRHR enhancer -8, D1 antag 0, TRHR ag 1 and D1 PAM -4.
`O=C(Nc1ccc(N2CCOCC2)cc1)c1cccc(S(=O)(=O)N2CCCC2)c1` gave D1 agonist 10, TRHR enhancer 1, D1 antag -1, TRHR ag 0 and D1 PAM 1.
O=C(Nc1ccccc1)c1cc(S(=O)(=O)Nc2cccnc2)ccc1Cl was read as D1 agonist 6, TRHR enhancer 5, D1 antag 1, TRHR ag 0 and D1 PAM 8.
`CC1(C)C2CCC1(C)C(OCC[N+](C)(C)CC(=O)OC1CCCCC1)C2` (stereo not drawn) gave D1 agonist 1, TRHR enhancer 16, D1 antag -66*, TRHR ag 0 and D1 PAM -3.
`O=C(O)c1ccc(CN2C(=O)CSC2=S)cc1` gave D1 agonist 31*, TRHR enhancer -5, D1 antag 12, TRHR ag 3 and D1 PAM -8.
`Clc1ccc2c(N/N=C/c3ccc(Br)cc3)ccnc2c1` gave D1 agonist 8, TRHR enhancer 13, D1 antag -43*, TRHR ag -1 and D1 PAM -7.
Screening CCC(=O)N1CCc2cc(Br)cc(S(=O)(=O)N(C)c3ccc(OC)cc3OC)c21 returned D1 agonist 5, TRHR enhancer -2, D1 antag -7, TRHR ag -1 and D1 PAM 0.
For O=C(C1CCN(S(=O)(=O)c2ccccc2)CC1)N1CCc2ccccc21 the results were D1 agonist 333*, TRHR enhancer 60*, D1 antag 8, TRHR ag 247* and D1 PAM -2.
